# From PubChem BioAssay (NCI)
# The panel holds about 79,000 compounds, 15% with a hit somewhere; the sample as a whole holds those more often. Values without a mark were called inactive. Activity calls are given as the source filed them. Cut-off read from the data, not from the text of the source: active = growth inhibition above about 70%; inactive = the rest.
# How the values were obtained:
# [1] = NCI Yeast Anticancer Drug Screen. Data for the rad50 strain (AID 155);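 note: 0% = growth of vehicle-only cultures of the same strain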; settings: S. cerevisiae rad50 strain growth inhibition, active compounds read high
# Method in brief: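 Growth of the mutant yeast was measured after compound exposure and referenced to vehicle-treated cultures.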
# [2] = NCI Yeast Anticancer Drug Screen. Data for the mec2-1 strain (AID 157); settings: S. cerevisiae mec2-1 strain, active compounds read high
# Method in brief: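 mec2-1 yeast strain, carrying an alteration in DNA damage repair or cell cycle control, was exposed to compounds; growth inhibition was measured relative to vehicle-treated controls.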
# [3] = NCI Yeast Anticancer Drug Screen. Data for the sgs1 mgt1 strain (AID 161);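 note: 0% = growth of cultures given vehicle only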; settings: S. cerevisiae sgs1 mgt1 strain, active compounds read high
# Method in brief: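 Yeast cells carrying a defined DNA-repair defect were exposed to test compounds. Growth inhibition was measured relative to vehicle-treated controls.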
# [4] = NCI Yeast Anticancer Drug Screen. Data for the cln2 rad14 strain (AID 165);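 note: 0% = growth equal to vehicle treated cultures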; settings: S. cerevisiae cln2 rad14 strain, active compounds read high
# Method in brief: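 Yeast carrying cln2 and rad14 alterations (cell cycle control and DNA damage repair) were exposed to compounds. Growth inhibition was measured against vehicle-treated controls.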
# [5] = NCI Yeast Anticancer Drug Screen. Data for the bub3 strain (AID 167); settings: S. cerevisiae bub3 mutant strain, active compounds read high
# Method in brief: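 Whole-cell yeast assay. The mutant strain was incubated with compounds, and growth inhibition was determined by comparison with vehicle-treated cells.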
# [6] = NCI Yeast Anticancer Drug Screen. Data for the mlh1 rad18 strain (AID 175); settings: S. cerevisiae mlh1 rad18 strain growth inhibition, active compounds read high
# Method in brief: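 Growth inhibition of the yeast strain was measured after compound exposure and expressed relative to vehicle-treated controls. The strain carries defined defects in DNA damage repair.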
# [7] = at 5.0 µM (retest, dose inferred, filed as 0.5)
# [8] = at 50.0 µM (retest, dose inferred, filed as 5.0)
Compound,"growth inhibition [1, 7]","growth inhibition [1, 8]",growth inhibition ([1]; at 50.0 µM),"growth inhibition [2, 7]","growth inhibition [2, 8]",growth inhibition ([2]; at 50.0 µM),"growth inhibition [3, 7]","growth inhibition [3, 8]",growth inhibition ([3]; at 50.0 µM),"growth inhibition [4, 7]","growth inhibition [4, 8]",growth inhibition ([4]; at 50.0 µM),"growth inhibition [5, 7]","growth inhibition [5, 8]",growth inhibition ([5]; at 50.0 µM),"growth inhibition [6, 7]","growth inhibition [6, 8]",growth inhibition ([6]; at 50.0 µM)
COc1cc(C2CC(=O)c3ccccc3O2)ccc1O (stereo not given),0%,98% (active),89% (active),10%,99% (active),92.7% (active),17%,98% (active),92.2% (active),-16%,97% (active),88.7% (active),26%,97% (active),90.7% (active),15%,98% (active),89.5% (active)
N#CC1(C#N)C2C=CC(C3CCC=C32)C1(C#N)C#N (stereo not given),14%,93% (active),0.4%,17%,97% (active),45.3%,11%,96% (active),60.5%,10%,60%,-16.2%,25%,97% (active),95% (active),25%,97% (active),68.8%
CCCCCCCCC/C=C1\CCC(CN(C)C)C1=O (stereo not given),-26%,88% (active),89.4% (active),-36%,98% (active),93% (active),-28%,91% (active),90.8% (active),-6%,96% (active),89.6% (active),-24%,97% (active),89.5% (active),-27%,97% (active),88.8% (active)
O=c1[nH]c2ccc([N+](=O)[O-])c(Cl)c2c2ccccc12,74% (active),97% (active),9.1%,21%,98% (active),12.3%,38%,98% (active),9%,9%,95% (active),-46.8%,19%,97% (active),1.05%,70% (active),96% (active),39.9%
COc1ccc(/C(=N/NC(N)=O)C(c2ccc(OC)cc2)C2C(=O)Oc3ccccc32)cc1 (stereo not given),-7%,88% (active),98.2% (active),-59%,96% (active),99% (active),-4%,86% (active),98.6% (active),0%,77% (active),88.8% (active),0%,83% (active),99.2% (active),-2%,95% (active),98.4% (active)
CC(C)C(CC(C)(C)C)OC(=O)Nc1cccc2ccccc12 (stereo not given),0%,96% (active),13.1%,-1%,98% (active),26.4%,0%,97% (active),61.8%,-17%,95% (active),6.15%,11%,96% (active),61.1%,-3%,97% (active),58.1%
CC(=O)[O-].O=C(N/N=C/c1ccccc1[O-])c1ccccc1.[Zn+2],-3%,61%,-2.05%,6%,89% (active),14.6%,1%,86% (active),55.8%,-5%,32%,-16.9%,-10%,70% (active),0.3%,9%,91% (active),32%
CCOP(=O)(CCC(=O)[C@@]1(O)CC[C@H]2[C@@H]3CCC4=CC(=O)CC[C@]4(C)[C@H]3CC[C@@]21C)OCC,0%,2%,33.9%,1%,5%,5.55%,3%,16%,72.8% (active),-1%,2%,59.4%,-2%,-3%,29.8%,-4%,7%,39.1%
C#CC(=O)OCC#CCOC(=O)C#C,3%,77% (active),97.5% (active),0%,95% (active),98.5% (active),-9%,83% (active),78.2% (active),-7%,15%,49.2%,1%,76% (active),92.2% (active),5%,96% (active),96% (active)
COc1ccc2c(c1)CCCN2CCCCCCCN1CCCCC1,13%,49%,72.5% (active),16%,34%,45.5%,26%,73% (active),77.1% (active),22%,58%,90.2% (active),34%,64%,83.5% (active),32%,73% (active),63.1%
